Reference: PubChem BioAssay (NCI)
This is part of a sample that, as a whole, favours compounds with a hit. Of some 83,000 tested, about 20% had one in any assay.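 Note: values are percent growth. 100 is the growth of untreated cells, values between 100 and 0 indicate rising inhibition; between -100 and 0 indicates cell death.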 Values without a mark were called inactive. Active and inactive are the calls of the source. The calls were made as follows: active = growth percent below 10; inactive = the rest.

Columns and labels:
Assay in all cases: NCI-60 one-dose screen, 48 h (100 = growth as untreated, 0 = no growth, -100 = all killed)
Details in all cases: 10 µM unless noted
NCI-H23 lung = tested on: NCI-H23 lung
NCI-H226 lung = tested on: NCI-H226 lung
NCI-H322M lung = tested on: NCI-H322M lung
HOP-62 NSCLC = tested on: HOP-62 NSCLC
NCI-H460 lung = tested on: NCI-H460 lung
NCI-H522 lung = tested on: NCI-H522 lung
A549/ATCC NSCLC = tested on: A549/ATCC NSCLC
786-0 renal = tested on: 786-0 renal
COLO 205 colon = tested on: COLO 205 colon
DU-145 prostate = tested on: DU-145 prostate
K-562 leukemia = tested on: K-562 leukemia
MALME-3M melanoma = tested on: MALME-3M melanoma
MDA-MB-231 breast = tested on: MDA-MB-231 breast
RXF 393 renal = tested on: RXF 393 renal
SF-268 CNS = tested on: SF-268 CNS
SF-295 CNS = tested on: SF-295 CNS
SF-539 CNS = tested on: SF-539 CNS
UACC-257 melanoma = tested on: UACC-257 melanoma
M14 melanoma = tested on: M14 melanoma

Row | Compound | growth (NCI-H23 lung) | growth (NCI-H226 lung) [%] | growth (NCI-H322M lung) [%] | growth (HOP-62 NSCLC) | growth (NCI-H460 lung) | growth (NCI-H522 lung) | growth (A549/ATCC NSCLC) [%] | growth (786-0 renal) | growth (COLO 205 colon) | growth (DU-145 prostate) | growth (K-562 leukemia) | growth (MALME-3M melanoma) | growth (MDA-MB-231 breast) [%] | growth (RXF 393 renal) | growth (SF-268 CNS) | growth (SF-295 CNS) | growth (SF-539 CNS) | growth (UACC-257 melanoma) | growth (M14 melanoma)
1 | O=C(C(=O)N1CCCC1)c1cn(CCCn2cc(C(=O)C(=O)N3CCCC3)c3cc(Br)ccc32)c2ccc(Br)cc12 | 80.3% | 85.9 | 82.3 | 56.1% | 53.4% | 62% | 57.8 | 71.4% | 106% | 62.3% | 81.9% | 58.1% | 82.1 | 82.8% | 53.7% | -22.4% (active) | 69.5% | 76.4% | 89.2%
2 | COc1cc(C2CC(c3ccc(Cl)cc3)=NN2C=O)ccc1Oc1ccnc2cc(Cl)ccc12 (stereo not drawn) | 65.2% | 51.4 | 88.2 | 53.1% | 65.2% | 47.2% | 59.1 | 78.6% | 94.5% | 85.7% | 72.5% | 64% | 56.9 | 64.2% | 68.6% | 66.2% | 66.2% | 66.8% | 92.4%
3 | COc1ccc(C(=O)OC2C(OC3C(O)COC(O[C@H]4C[C@H]5[C@@H]6CC=C7C[C@@H](O)CC[C@]7(C)[C@H]6CC[C@]5(C)[C@H]4[C@H](C)C(=O)CCC(C)C)C3OC(=O)C(C)C)OCC(O)C2O)cc1 (stereo partly drawn) | 43.1% | 10.9 | 58.6 | -14.2% (active) | 0.329% (active) | -46.1% (active) | 16.1 | -1.64% (active) | -47.9% (active) | 38.4% | -29.8% (active) | 6.67% (active) | 36.5 | -59.4% (active) | -9.13% (active) | -60.5% (active) | -66.2% (active) | -50% (active) | -61.4% (active)
4 | CCN(CC)c1ccc(/C=N/N=C(N)N)cc1 | 65.7% | 84.5 | 87.7 | 54.8% | 23.3% | 27.1% | 44.6 | 72.4% | 30.2% | 55.5% | 26.3% | 58.9% | 66 | 68% | 45.7% | 27.8% | 51.8% | 47.9% | 42.4%
5 | CN(C)N1C(=O)c2c(Cl)c(Cl)c(Cl)c(Cl)c2C1=O | 96.9% | 103 | 112 | 108% | 110% | 94.2% | 104 | 103% | 111% | 120% | 98.4% | 123% | 115 | 112% | 106% | 123% | 118% | 104% | 101%
6 | CCOC(OCC)c1cnc2nc(NC(C)=O)[nH]c(=O)c2n1 | 102% | 107 | 101 | 120% | 104% | 98.8% | 99.7 | 97.5% | 121% | 107% | 104% | 89.8% | 104 | 110% | 112% | 109% | 108% | 109% | 100%
7 | O=C(O)c1cc2cc(OCc3ccccc3)ccc2[nH]1 | 103% | 107 | 99 | 93.8% | 98.4% | 90.3% | 90.9 | 115% | 93.7% | 114% | 112% | -20.3% (active) | 99.1 | 111% | 99.9% | 108% | 87.5% | 48% | 106%
8 | Oc1c(C(Nc2ccccc2Br)c2ccccc2)ccc2cccnc12 (stereo not drawn) | 22.2% | 35 | 24.5 | 19.6% | 5.78% (active) | -1.78% (active) | 22.6 | 6.91% (active) | 32.4% | 28.8% | 11.4% | 28.1% | 37.7 | 37.6% | 18.5% | 13.6% | 19.9% | 14.5% | -14.2% (active)
9 | CC(NC(=O)c1ccccc1)C(=O)Nc1ccccc1 (stereo not drawn) | 105% | 104 | 127 | 103% | 118% | 99.6% | 96.3 | 105% | 106% | 118% | 91.4% | 145% | 115 | 118% | 108% | 125% | 97.2% | 103% | 103%
10 | O=C1C(Cl)=C(Nc2cccc3ccccc23)C(=O)c2ccccc21 | 73.6% | 87.8 | 83.1 | 84.9% | 90.7% | 44.7% | 87.9 | 90% | 88.9% | 111% | 26.6% | 53.4% | 57.5 | 120% | 85.5% | 95.1% | 107% | 74.7% | 87.8%
11 | C#CCO[C@H]1CC[C@H](OCC#C)[C@@H]2[C@H]1[C@H]1C[C@@H]3[C@@]4(C)CCC[C@@](C)(C(=O)OC)[C@@H]4CC[C@@]23C=C1C(C)C | 64.3% | 81.7 | 88.5 | 77.5% | 104% | -66.5% (active) | 57.1 | -23.5% (active) | 83.5% | 94.3% | 79.7% | -41.7% (active) | 65 | 94.9% | 81.1% | 92.7% | 70.9% | 56% | 93.8%
12 | O=C1CCCN1C1CCN2CCCc3cccc1c32 (stereo not drawn) | 105% | 111 | 114 | 97% | 110% | 84.2% | 107 | 101% | 110% | 119% | 109% | 94.2% | 101 | 128% | 112% | 110% | 101% | 111% | 100%
13 | CN1C(=O)NC(Cc2c[nH]c3c(Cl)cccc23)C1=O (stereo not drawn) | 102% | 93.8 | 120 | 107% | 112% | 96.4% | 102 | 109% | 105% | 123% | 101% | 141% | 117 | 92.1% | 110% | 109% | 98.4% | 116% | 108%
14 | O=C(c1ccccc1)C1OC1C(=O)c1ccccc1 (stereo not drawn) | 3.63% (active) | 61.1 | 75.4 | 21% | 64.1% | 8.93% (active) | 70.4 | 15.1% | 27.6% | 1.5% (active) | 9.28% (active) | 30.5% | 25.9 | 2.72% (active) | 39.5% | 72.8% | 24.5% | 40.2% | 17.3%
15 | Brc1ccsc1Br | 107% | 104 | 125 | 93.4% | 111% | 95.9% | 105 | 108% | 103% | 126% | 108% | 114% | 116 | 117% | 113% | 126% | 106% | 111% | 106%
16 | CCN(CC)c1cc(C)c(Cc2c(OC)ccc3ccccc23)cc1C | 93.7% | 92.3 | 96.9 | 85% | 95.1% | 74.7% | 82.8 | 100% | 96.7% | 105% | 84.7% | 102% | 98.6 | 101% | 95.7% | 103% | 103% | 96.8% | 90.8%
17 | CC(=O)NC1C(O[C@H]2C[C@H]3[C@@H]4CC=C5C[C@@H](O)CC[C@]5(C)[C@H]4CC[C@]3(C)[C@H]2[C@H](C)C(=O)CCC(C)C)OCC(O)C1O (stereo partly drawn) | 65.9% | 60.6 | 81.3 | 52% | 22.9% | 66.7% | 53.1 | 1.28% (active) | 30.1% | 57.7% | 0.56% (active) | 34.7% | 59.9 | -43.2% (active) | 31% | -53.2% (active) | -26.2% (active) | -15.5% (active) | -22.2% (active)
